Screening results from PubChem BioAssay.
Only a selection was taken, and hits are over-represented in it overall.
Pf Dd2 growth – inhibitors of Plasmodium falciparum Dd2 growth | P. falciparum Dd2 growth, SYBR Green, 72 h | Potency, µM (top dose mostly 28.9 µM), for inactives: top-dose activity, negative = inhibition, usual class: inhibitors | 4.3% of 120,000 active; active means well fitted inhibition curve with a large enough effect;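 further: plate controls were DMSO vehicle for no effect and reference drug for full effect; nearly all actives have a fitted effect of over 65% in size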
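Infected erythrocytes (Dd2, 0.3% parasitemia, 2.5% hematocrit final) are added to compound in RPMI-1640/Albumax II medium, grown 72 h at 37C in low oxygen, then lysed with saponin/Triton-X containing SYBR Green and read by fluorescence.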
The depositor's hits bear a star; i = inactive; [ ] = remark or other dose. Potency means the concentration at half of the fitted maximal effect.

SMILES | Pf Dd2 growth
CCOCCOC1CCN(C(=O)CCc2ccccc2)CC1 | 64.4%
CC1=C(C(=O)N2CCOC(CCCc3ccccc3)C2)OCCO1 (centres undefined) | -13.5%
CC(C)(C)c1ccc(-c2nc(SCCCOc3ccccc3)n3[nH]c(=O)cc3n2)cc1 | 10µM*
CCOc1nccnc1NC1CCN(C(=O)NC)CC1 | 53.3%[5.79 µM]
CCOc1ccc(OCC)c(NC(=O)C2CCCN(S(=O)(=O)c3cc(Br)cc4c3N(C(=O)CC)CC4)C2)c1 (centres undefined) | 7.94µM*
CN(C)c1ccc(C(=O)N[C@H]2C[C@@H](c3nc(-c4ccc5c(c4)OCO5)no3)N(C)C2)cc1 | i
COc1cc(F)c(CN2CCN(C)C3(CCNC(=O)CC3)C2)c(F)c1 (centres undefined) | -31.7%
O[C@@H]1C[C@@H](c2nc(-c3ccc4c(c3)OCO4)no2)N(Cc2ccccn2)C1 | i
CC1(CCCCc2ccccc2)COc2ccc(C(=O)NC3CC3)cc2N1 (centres undefined) | -32.4%[44.1 µM]
CS(=O)(=O)NC[C@H]1Cn2c(-c3ccc4c(c3)OCCO4)cnc2CO1 | i
CCOC(=O)c1cc(-c2ccccc2)n(CCCC(=O)Nc2ccc(C)cc2Cl)c1C | i
Cc1cccc(OCC(=O)N2CC(c3nnc(C(C)C)o3)C3(CCOCC3)C2)c1 (centres undefined) | 7.5%
COc1cccc(NC(=O)Nc2ccc3nc(N4CCN(C)CC4)cc(C)c3c2)c1 | 2.51µM*
CC(=O)N1CCC(N2C[C@@H](CO)[C@H](NC(=O)c3ccccc3)C2)CC1 | 26.4%
CCN1CCN(CC(=O)N2C[C@@H](C(=O)O)[C@H](c3ccccc3OC)C2)CC1 | -12.2%
CC(=O)N1CCc2nc(C(C)C)nc(-c3ccc(O)cc3)c2C1 | -13.8%[44.1 µM]
CC(C)c1nc2c(c(-c3ccc(O)cc3)n1)CN(Cc1ccccc1)CC2 | -4.9%
CC1=C(C(=O)Nc2ccc(C)cc2)C(c2ccccc2Cl)n2nnnc2N1 (centres undefined) | 23.5%
CC1=C[C@@H](CC#N)[C@H](C(C)C)C[C@H]1CC(=O)NC1CC1 | -19.1%[44.1 µM]
COc1cccc(C(=O)NC2CCN(c3cc(C(F)(F)F)nc(C)n3)CC2)c1 | i
COC1CN(c2cccc(F)c2)C12CCN(C(=O)c1cccnc1)CC2 (centres undefined) | -24.0%
O=C(Nc1ccccc1)c1ccc2c(c1)OCCN(CCC(F)(F)F)C2 | i
CN(CCO)C[C@@H]1CN(C(=O)Cc2c(F)cccc2Cl)C[C@@H]1CO | -2.3%
COc1cccc(CN2CC(Oc3ccccc3C(=O)NC3CC3)C2)n1 | 3.98µM*
CCCN(CCC)C(=O)[C@H]1CCC[C@H]1NC(=O)c1ccc(OC)nc1 | -10.7%
SMILES | Pf Dd2 growth
COc1ccc(-c2nc3n(n2)C(c2ccccc2)C(C(=O)Nc2cccnc2)=C(C)N3)cc1 (centres undefined) | -4.1%
COc1cccc(-c2nc(C3CC(=O)N(C4CCCCC4)C3)no2)c1 (centres undefined) | 39.0%
CCOC(=O)c1c(NC(=O)COc2ccccc2F)sc2c1CCCC2 | -12.1%
CCS(=O)(=O)Nc1ccc(C)n(CC(=O)N2CCN(CC(C)C)CC2)c1=O | 2.0%
O=C1NC(C(=O)Nc2cccc(Cl)c2)Cn2cccc21 (centres undefined) | -18.1%
CCOC(=O)c1ccc(N2C(=O)c3[nH]nc(-c4ccc(OC)cc4)c3C2c2ccc(C)cc2)cc1 (centres undefined) | 8.91µM*
O=C(NC[C@H]1COCc2nc3cc(C(F)(F)F)ccc3n21)c1cccnc1 | -21.1%[44.1 µM]
CN1CCC2(C1)CN(CC1CCOCC1)c1ccc(C(=O)NCc3ccccc3)cc12 (centres undefined) | i
CN1CC(=O)N(c2ccccc2)Cc2c(NC3CCC3)ncnc21 | -3.2%[44.1 µM]
COc1ccc(CN2C=C(C(=O)OCc3noc(-c4ccc(C)cc4)n3)C(C)=NS2(=O)=O)cc1 | 11.2µM*
CCCCN(CC)CCCNC(=O)Cn1ncc2c3ccccc3n(Cc3ccccc3F)c2c1=O | 3.98µM*
COc1ccc(-c2nc(CN3CCC(C(=O)NCCCN4CCN(c5ccccc5F)CC4)CC3)c(C)o2)cc1OC | 10µM*
C[S+](=O)([O-])N1CCC2(CC1)C(=NC1CCCC1)NC(=O)N2c1cc(F)cc(F)c1 | 23.8%
CCC(O)c1cc2n(n1)CCN(C(=O)c1cnn(-c3ccccn3)c1C)C2 (centres undefined) | -6.3%
CCOCC(=O)N1CCCC(c2cc(N3CCOCC3)nc(C)n2)C1 (centres undefined) | 3.8%
CCC(=O)N1CCCCCCNC(=O)[C@@H]2CCC[C@@H]21 | 10.8%
Cc1cn2nnc(C(=O)N3CCC(C(=O)NC4CCCCC4)CC3)c2c(=O)[nH]1 | -10.7%
Cc1cn2nc(C(=O)N3CCN(c4ccccc4)CC3)cc2c(N(C)Cc2ccccc2)n1 | -7.9%
CC(=O)N1CCN(c2cc(-c3noc([C@@H]4CCCN4Cc4ccccc4C)n3)ccn2)CC1 | 12.6µM*
CN(C)Cc1nc(C(=O)N2CCn3nc(CCC(=O)O)cc3C2)cs1 | -13.3%
Cn1cnc(S(=O)(=O)N2CCC3(CC2)CC(CC(=O)N2CCCC2)CCO3)c1 (centres undefined) | 20.6%
O=C1c2cnc(-c3ccc(F)cc3F)nc2OCCN1Cc1ccc(F)cc1F | -1.6%[44.1 µM]
CCC1=C(c2ccc(C)cc2)S(=O)(=O)N=C1N1CCC(C(=O)NCCc2ccc(Cl)cc2)CC1 | 8.91µM*
Cc1ccc2c(C)c(C(=O)N(C)Cc3noc4c3CCCC4)oc2c1 | -28.3%
Cc1ccc2nc(Cl)c3cc(C(=O)NC4CCCCCC4)sc3c2c1 | -5.9%
SMILES | Pf Dd2 growth
COc1cccc(CNCC2(COc3ccccc3)C[C@@H](O)[C@@H](O)C2)c1 (some centres undefined) | 3.98µM*
COc1ccc(CNC(=O)c2cc3sccc3n2Cc2ccc(F)cc2)cc1 | -1.3%
Cc1ccc(C(=O)/C=C/c2cn(CC(O)CN3CCc4ccccc43)c3ccccc23)cc1 (centres undefined) | 5.62µM*
CN(C)c1cc(N2CCCC(NC(=O)c3ccnn3C)C2)ncn1 (centres undefined) | 22.1%[5.79 µM]
O=C(O)C1=NOC2CN(C(=O)c3cccc(Cl)c3)CC12 (centres undefined) | -3.1%
O=C(NCc1cccnc1)c1nc(-c2cccc(C(F)(F)F)c2)c2ccccn12 | 7.94µM*
Cc1ccccc1CN1Cc2nc(-c3ccccc3)ccc2OCC1=O | -6.9%[44.1 µM]
O=C(COc1ccccc1)Nc1ccc([C@@H](O)[C@H]2COCC(=O)N2CCCc2ccccc2)cc1 | 7.94µM*
COc1ccc(C(=O)Nc2cc(C(C)C)c(O)c(S(=O)(=O)c3ccc(OC)cc3)c2C)cc1 | i
COc1ccc(CCNc2nc(SCc3cccc(F)c3)nc3ccccc23)cc1OC | -18.1%
O=C(O)c1ccc(CC2CCN(C(=O)c3cccc(-n4cccn4)c3)C2)cc1 (centres undefined) | -5.0%
O=C(NCCCN1CCOCC1)c1ccc(N2CC3CC(C2)[C@H]2CCCC(=O)N2C3)nc1 (some centres undefined) | -29.8%
O=C(O)CCC(=O)N1CCCC2(Cc3ccccc3N(C(=O)c3ccc(Cl)cc3)C2)C1 (centres undefined) | i
COc1ccc(C2C=C(c3cccc(OC)c3)Nc3c(C(=O)Nc4ccccc4)cnn32)cc1 (centres undefined) | 12.6µM*
CCn1c(C2CCCN(C(=O)Nc3ccc4c(c3)OCCO4)C2)nn(C)c1=O (centres undefined) | -20.6%
Cc1ccsc1CN(Cc1ccc(CN(C)S(C)(=O)=O)o1)CC(C)C | 8.91µM*
O=S(=O)(Cc1ccccc1)N1CCC2(CCCCO2)CC1 | -17.2%
Cc1noc(C)c1[S+](=O)([O-])N1CCN(c2nc3ncccc3o2)CC1 | i
COc1cc(NC(=O)c2cccc(F)c2)ccc1NC(=O)c1cc2ccccc2o1 | 5.6%
CC(C)c1ccc(NC(=O)c2ccc3c(c2)CCCN3S(C)(=O)=O)cc1 | -2.5%
CN(C)c1cccc(Oc2nnnn2[C@H]2CO[C@H]3[C@@H]2OC[C@@H]3NS(=O)(=O)c2ccccc2C#N)c1 | -26.7%
CCN1CC(C(=O)N2CCN(CCOc3ccccc3)CC2)CC1=O (centres undefined) | 14.4%
Cn1nccc1C(=O)N1CC(COc2ccccc2)C2(C1)CN(c1ccccc1)C2 (centres undefined) | i
